According to PubChem BioAssay AID1347069 (National Center for Advancing Translational Sciences (NCATS), 2019):
Among all 44,000 compounds or so, fewer than 10 were called active. Calls come from the whole dose curve; as a rule, active = well fitted inhibition curve with a large enough effect; inconclusive = small, poorly fitted or top-dose-only effect; inactive = flat fitted curve, though single readings scatter. Not all results are given here.

Molecular target: Tumor susceptibility gene 101 protein (Homo sapiens) (UniProt Q99816)
Sequence (Q99816 whole entry, looked up): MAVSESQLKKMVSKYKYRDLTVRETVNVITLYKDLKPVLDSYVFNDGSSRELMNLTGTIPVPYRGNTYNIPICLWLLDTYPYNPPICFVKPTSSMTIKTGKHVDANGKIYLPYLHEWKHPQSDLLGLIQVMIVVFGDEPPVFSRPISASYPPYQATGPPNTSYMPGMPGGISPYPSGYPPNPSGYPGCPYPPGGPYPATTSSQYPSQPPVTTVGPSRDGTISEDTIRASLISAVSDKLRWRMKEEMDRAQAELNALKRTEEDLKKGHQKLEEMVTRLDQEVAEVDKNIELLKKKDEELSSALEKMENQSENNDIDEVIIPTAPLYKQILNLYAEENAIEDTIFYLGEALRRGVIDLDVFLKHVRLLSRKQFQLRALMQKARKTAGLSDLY
Test: qHTS Validation Assay for Inhibitors of HIV-1 Budding by Blocking the Interaction of PTAP/TSG101: Sytravon Library Screen
Settings: Fluorescence polarization, FITC-PTAP peptide/Tsg101, 20 min; series mostly up to 115 µM
From the text: Stages of the HIV-1 replication cycle, specifically virus assembly and release, provide underexploited targets for the development of novel antiviral inhibitors. The late stages of HIV-1 replication are mediated by the Gag precursor protein, Pr55Gag. Expression of Pr55Gag is both necessary and sufficient for the production of virus-like particles from Gag-expressing cells. The Gag protein hijacks key host proteins involved in endocytic machinery of the host cell to promote endosomal processing and viral budding. The budding process requires a direct interaction between a […] (PTAP) motif in the p6 domain of Gag and the cellular endosomal sorting protein known as Tsg101. In this way, the Gag PTAP motif promotes the host cells to recruit viral particles to the plasma membrane where the new viral particles are released, effectively turning the host cells into viral factories. A fluorescence polarization assay has been developed to quantitatively measure the PTAP-Tsg101 interaction which can be used to screen for inhibitors of this interaction. This assay was run against the NCGC Sytravon Library collection. NIH Molecular Libraries Probe Production Network [MLPCN] NIH Chemical Genomics Center [NCGC] Grant: R03 MH087464-01A1 PI Name: Dr. Eric Freed, NCI
Two uL of the Tsg101 binding domain in buffer (10 mM HEPES pH 7.5; 0.15 M NaCl, 0.01% Tween 20; 3 mM EDTA;0.1 mM TCEP) was dispensed into Greiner black MB 1536-well plates (final concentration 10 uM). Then, 23 nL of compounds or DMSO were delivered to each well using a pin tool. Finally, 2 uL of a FITC-labeled peptide containing the PTAP motif (1) in the same buffer was dispensed (50 nM final concentration) and the binding was allowed to proceed for 20 min. at r.t. Fluorescent polarization was determined using FITC excitation and polarized emission filters on a Perkin Elmer Envision. Assay cut-off (positive/negative criteria): Actives defined by CRC class, <25 µM; Efficacy <60% inhibition. The total fluorescent intensity from S and P channels will be used to flag fluorescent compounds.

Potency, inactive:
COC(=O)c1ccc(NC(=O)c2cnn(-c3ccc(Cl)cc3)c2C2CCN(C(=O)OC(C)(C)C)CC2)cc1
O=C(CSCc1cnn(-c2ccccc2)c1-n1cccc1)NCc1ccc(Cl)cc1
Cc1cccc(NC(=O)c2ccc(F)c(S(=O)(=O)N(C)C3CCCCC3)c2)c1
CC1CCC(N2CC(=O)N(CCC3=CCCCC3)C(c3ccc(F)cc3)C2=O)CC1 (configuration not stated)
Cc1oc(C)c2c(=O)cc(-c3ccc4c(c3)OCO4)cc(OC(=O)c3ccc(Cl)cc3)c12
COc1ccc(-n2c(SCC(=O)Nc3ccc(Cl)c(C)c3)nc3n[nH]c(C)c3c2=N)cc1
O=S(=O)(c1ccc(Br)cc1)c1nnn2c1nc(NC1CCCCCC1)c1sccc12
COc1ccc(-c2csc(-c3c(N)c(C(=O)c4ccc(OC)c(OC)c4)n4ccccc34)n2)cc1
CCCCOC(=O)/C(C#N)=C/c1ccc(-c2cccc(C(F)(F)F)c2)o1
Cc1oc(-c2ccccc2)nc1Cn1c(SCc2cccc(C(F)(F)F)c2)nc2cccnc21
Cc1cc(OC(C)C(=O)Nc2sc3c(c2C(N)=O)CCCC3)ccc1Cl (configuration not stated)
O=C(CCS(=O)(=O)c1ccccc1)N(Cc1cccnc1)c1nc2c(F)cccc2s1
Cc1ccccc1-c1nc2cc(NC(=O)c3cccc(OCCC(C)C)c3)ccc2o1
O=C(O)c1ccc(Nc2nc(-c3ccccc3)c3cc(Br)ccc3n2)cc1
Cc1ccc(C2c3[nH]c4ccccc4c3CCN2C(=O)c2cccc(C)c2)cc1 (configuration not stated)
COc1ccc(-c2nc(Cn3c(=O)cc(C)c4c(C)nn(-c5ccccc5)c43)c(C)o2)cc1OC
CCc1nnc(SCc2nc(-c3cccc(C)c3)oc2C)c2cc3sc(C)cc3n12
Cn1c(=O)sc2cc(NS(=O)(=O)c3ccc(C(C)(C)C)cc3)ccc21
CCCCn1c(=O)c2oc3ccccc3c2n(CC(=O)Nc2ccccc2OC)c1=O
CNC(=O)c1ccc(-c2nc(CN3CCc4ccccc43)c(C)o2)cc1
Cc1ccccc1CNC(=O)CCc1cn(Cc2ccccc2C)c2ccccc12
O=C(Nc1cc(Cl)cc(Cl)c1)c1ccc2c(c1)N(Cc1cccc(Cl)c1)C(=O)c1ccccc1S2=O (configuration not stated)
COc1ccccc1CNc1nccn(-c2ccc(F)cc2)c1=O
CCC(=O)N1CCc2cc(Br)cc(S(=O)(=O)Nc3ccc(C)cc3C)c21
COc1ccc2c(CNCCc3ccccc3C)c(C(=O)O)n(Cc3ccccc3C)c2c1
Cc1cc2c(cc1C)C(c1cccc(OC(C)C)c1)CC(=O)N2 (configuration not stated)
COc1ccc(OC)c(NC(=O)CSC2=Nc3ccccc3C3=NC(CC(=O)NCc4ccc(F)cc4)C(=O)N23)c1 (configuration not stated)
COc1ccc(-c2nc3ccc(C(=O)NCc4ccc(C)cc4)cc3nc2-c2ccc(OC)cc2)cc1
Cc1ccc(-c2nn3c(=O)cc(CN4CCN(S(=O)(=O)c5ccc(Cl)cc5)CC4)nc3s2)cc1
CC(=O)Nc1ccc(NC(=O)c2cc3sccc3n2Cc2ccc(F)cc2)cc1
COc1cc(Cl)c(C)cc1NC(=O)CCc1nc2cccnc2n1Cc1cccs1
NS(=O)(=O)c1ccc(NC(=O)COc2ccc(S(=O)(=O)NC3CCCCC3)cc2)cc1
CCCCCn1c(CCCNC(=O)c2ccccc2OC)nc2ccccc21
O=C(C1CCC(Cn2c(=O)c3sccc3n(Cc3ccccc3F)c2=O)CC1)N1CCCCC1 (configuration not stated)
CCN(CC)S(=O)(=O)c1ccc(C(=O)N=c2sc3cccc(OC)c3n2C)cc1
CCOC(=O)C1CCN(c2nc3c(S(=O)(=O)c4ccc(CC)cc4)nnn3c3ccc(Cl)cc23)CC1
Cc1csc2nc(COC(=O)c3ccccc3NC(=O)c3ccccc3Cl)cc(=O)n12
CCN1CCN(CCCNC(=O)c2ccc3c(c2)sc2nc(-c4ccc(OC)cc4)cn23)CC1
CSc1cccc(NC(=O)CN2C(=O)CCc3cc(S(=O)(=O)N4CCCCC4)ccc32)c1
COc1cccc(CNC(=O)c2ccc3c(Cl)c4c(nc3c2)CCCC4)c1
CCCCNC(=O)C1CCCN(c2nnc(C)c3c(C)n(-c4ccc(Cl)cc4)nc23)C1 (configuration not stated)
COc1ccccc1OCC(=O)Nc1nnc2n1CCS2
Cc1cccc(N(C)C(=O)CS(=O)(=O)c2cccc3nsnc23)c1
Cc1ccc2c(c1)c1c(c(=O)n(-c3ccccc3)c(=O)n1CC(=O)c1ccc(Cl)cc1)n2C
Cc1cccc(NC(=O)c2cc3c(C)nn(-c4ccccc4)c3s2)c1
CC(C)Cn1c(=O)c2ccccc2n2c(-c3cccc(Cl)c3)nnc12
COc1ccc(Cn2c(=O)n(-c3ccccc3C)c(=O)c3c4c(sc32)CN(C(C)=O)CC4)cc1
CCC(C(=O)Nc1cccc(Cl)c1C)n1nc(-c2ccc(C)cc2)ccc1=O (configuration not stated)
CCc1ccc(NC(=O)c2cnc3c(-c4ccccc4)c(C)nn3c2C)cc1
Cc1ccc(NC(=O)c2ccc3[nH]c(C)cc(=O)c3c2)c(C)c1
CCN1CCN(C(c2ccc(C)cc2)c2c(O)cc(C)n(Cc3ccco3)c2=O)CC1 (configuration not stated)
CC1=C(C(=O)OCC2CCCCC2)C(c2c(F)cccc2Cl)CC(=O)N1 (configuration not stated)
Cc1cccc(NC(=O)N2CCN(C)c3ncccc32)c1C
Cc1ccc(/C=C(\C#N)C(=O)Nc2cc(C)ccc2C)cc1
COc1ccc(-c2cc(-c3ccccc3)nc3c2COc2ccc(Cl)cc2-3)cc1
COc1ccc(NC(=O)Nc2cccc(-c3noc(C)n3)c2)cc1
CC(C)(C)c1ccc(C(=O)N2CCC(c3nc(-c4ccc(S(=O)(=O)N5CCCC5)cc4)no3)CC2)cc1
CCCN(CCC)CCCNC(=O)Cn1cc2c(n1)-c1c(oc(C(=O)N3CCCC3)c1C)CC2
Cc1ccc(CCNC(=O)c2ccc3c(c2)N(Cc2cc(C)ccc2C)C(=O)c2ccccc2S3=O)cc1 (configuration not stated)
CCc1cc2c(-c3ccccc3)cc(=O)oc2c2c1OCN(Cc1ccc(C)cc1)C2
O=C(CSc1nc2ccccc2nc1Cc1ccccc1)N1CCCCC1
CC(C)c1ccc(S(=O)(=O)Nc2ccc(O)c(Sc3nc4ccccc4s3)c2)cc1
CCOC(=O)c1c(C)oc2ccc(N(C(=O)c3ccncc3)S(=O)(=O)c3ccc(CC)cc3)cc12
O=C(c1ccc2c(c1)N(Cc1ccccc1)C(=O)c1ccccc1S2(=O)=O)N1CCC(Cc2ccccc2)CC1
COc1cccc2c1cc1c(=O)n(CC(=O)N3CCN(c4ccccc4)CC3)nc(C)n12
Cc1cc(C)c2sc(NC(=O)c3ccc(S(=O)(=O)N4CCCC4)cc3)nc2c1
CCc1nn(CCCC(=O)NCc2ccccc2OC)c(=O)c2cc3occc3n12
CCCCn1cc(S(=O)(=O)c2ccc(OCC)cc2)c(=O)c2cc(OC)c(OC)cc21
Cc1cc(C)cc(NC(=O)c2cnc3sc(N4CCCC4)nn3c2=O)c1
Cc1cccc(C(C)C)c1NC(=O)C(NS(=O)(=O)c1cccc2nsnc12)c1ccccc1 (configuration not stated)
CCn1c(C)c(C)c2cc(C(=O)NCCc3cc(OC)ccc3OC)ccc21
CSc1ccc(C2c3c(oc4ccccc4c3=O)C(=O)N2CCCN2CCOCC2)cc1 (configuration not stated)
COc1ccccc1CNc1nc2ccc(Cl)cc2n2cnnc12
CC(C)c1ccc(OCC(=O)N(Cc2ccc(N(C)C)cc2)C2CCS(=O)(=O)C2)cc1 (configuration not stated)
Cc1ccc(NC(=O)CN2C(=O)CC(C)Sc3ccccc32)c(C)c1 (configuration not stated)
CCCCN(C)CCCNC(=O)CN1N=C(c2ccc(OC)cc2)CCC1=O
CCOc1ccccc1CNC(=O)c1ccc(-n2c(C)cc3c2CCC(C)C3)cc1 (configuration not stated)
CCOC(=O)c1cc2c(=O)n3ccccc3nc2n(CC2CCCO2)c1=NC(=O)c1ccccc1F (configuration not stated)
CN(Cc1ccccc1)c1ncnc2onc(-c3ccc(F)cc3)c12
COc1ccc(-c2cn3c(C)c(C(=O)Nc4cc(C)cc(C)c4)sc3n2)cc1
Cc1ccc2oc(=O)c3cnn(CC(=O)N4CCN(c5cccc(Cl)c5)CC4)c3c2c1
COc1cccc(N=C2SC(C(=O)Nc3cccc(Cl)c3)CC(=O)N2C)c1 (configuration not stated)
Cc1c(Cl)cccc1-c1ccc(CNCCCSc2nnnn2C)o1
Cc1ccc(C)c(N2CCN(C(c3ccccc3)c3nnc(-c4ccccc4)o3)CC2)c1 (configuration not stated)
CCOC(=O)C1CCCN(C(=O)c2ccc(-n3ccc4ccccc43)s2)C1 (configuration not stated)
Cc1ccccc1-c1nc2scc(CCNC(=O)C(=O)Nc3ccc(F)cc3F)n2n1
COc1ccccc1-n1c(-c2ccc(C)cc2)cn2c3c(=O)n(C)c(=O)n(C)c3nc12
Cc1oc2ccc(O)c(CN3CCCCC3)c2c1C(=O)Nc1cccc(C(F)(F)F)c1
COc1ccc(CCNC(=O)c2ccc3c(c2)nc(C)n3-c2ccc(Br)cc2)cc1OC
CCCn1c(NCc2ccccc2F)nc2ccccc21
COc1cccc(Cn2c(SCc3ccc(C(=O)N4CCC(C)CC4)cc3)nc3ccncc32)c1
O=C(Cn1ncc2c3ccccc3n(Cc3ccccc3)c2c1=O)NC1CCCCCC1
COc1cc(NC(=O)CSc2nc3nc(C)c(Cc4ccc(C)cc4)c(C)n3n2)cc(OC)c1OC
CCOc1ccccc1CNC(=O)c1ccc2c(c1)nc1n2CCC(C)C1 (configuration not stated)
Cc1cccc(CNS(=O)(=O)c2ccc(-c3cnc(C4CC4)o3)cc2)c1
CC(C)(C)c1ccc(C(=O)Nc2ccc3c(c2)CCCN3C(=O)c2cccs2)cc1
Fc1ccc(-c2nn(-c3ccccc3Cl)c3c2cnc2ccccc23)cc1
Cc1ccc(NC(=O)Cc2ccc(NC(=O)N3CCCCc4ccccc43)cc2)cc1
O=C(COc1ccc(Cl)cc1)N(Cc1ccco1)Cc1ccco1
COc1ccc(NC(=O)Cn2cc(C(=O)c3ccncc3)c(=O)c3cc(C)ccc32)cc1Cl
CC(C)Cn1c(C2CC(=O)N(c3ccccc3Cl)C2)nc2ccccc21 (configuration not stated)
O=C(Nc1ccc(Oc2ccccc2)cc1)C1CCN(S(=O)(=O)c2ccc(Cl)cc2)CC1
CCOc1ccccc1C(=O)Nc1ccc(S(=O)(=O)N2CCCCC2c2cccnc2)cc1 (configuration not stated)
Cn1c(=O)c2c(ncn2CC(=O)Nc2cccc(C(F)(F)F)c2)n(C)c1=O
Cc1cccc(Cc2c(C)nc3nc(SCc4ccccc4Cl)nn3c2C)c1
Cc1ccc(-n2nc(C)c3c(C)cc(=O)n(CC(=O)Nc4ccc(C(C)C)cc4)c32)cc1
O=C(OCc1cc(=O)n2nc(C3CC3)sc2n1)c1ccccc1Cl
